Out of some 65,000 compounds screened, about 45 (0.07%) were called active. These entries were drawn from the full list. Unmarked numbers belong to inactive results. Calls come from the whole dose curve.
Potency is the fitted concentration of half-maximal effect.

The assay has as its system Schistosoma mansoni peroxiredoxin 2 (Prx2). Briefly: Schistosoma Mansoni Peroxiredoxins (Prx2). As to conditions: S. mansoni Prx2 activity coupled to TGR/GSH (TGR is thioredoxin glutathione reductase), NADPH fluorescence loss, qHTS. An excerpt:
NIH Molecular Libraries Screening Centers Network [MLSCN]
NIH Chemical Genomics Center [NCGC]
David Williams [Illinois State University]
Schistosoma mansoni, a causative agent of schistosomiasis, resides in the bloodstream of their host up to 30 years without being eliminated by the host immune attack. One proposed survival mechanism is the production of an antioxidant "firewall" that neutralizes the oxidative assault of the host's immune attack. Schistosoma mansoni peroxiredoxins (Prx) are important parasite antioxidant proteins that play a crucial role in redox balance mechanisms. […] First, the proteins are essential for the parasite survival. […] Third, the protein(s) is amenable for study at the molecular level and can be produced in bacteria in large quantities, in soluble and active form. Inhibition of Prx activity was screened in a coupled-enzyme format with reducing equivalents being transferred from NADPH to […] intermediate via thioredoxin/glutathione reductase (TGR)-catalyzed reaction, then from thioredoxin to hydrogen peroxide via Prx-catalyzed electron transfer. A decrease in the fluorescence intensity of NADPH was used to measure the enzyme activity. Purified S. mansoni TGR and Prx were provided by Professor David L. Williams, Illinois State University.
NCGC Assay Protocol Summary:
100 mM phosphate buffer, pH 7.4, 10 mM EDTA, 0.01% Tween-20.
100 uM NADPH/25 nM TGR/700 uM GSH/50 nM Prx2 mixture in columns 1, 2, 5-48. Titration of control potassium antimonyl tartrate (PAT, from 1 mM, then 1:5) pin-transferred to lower half of column 2. Column 1 and upper half of column 2 are neutral (100% activity).
Three uL of reagents were dispensed to 1536-well Greiner black plates. Compounds and controls (20 nL) were transferred via Kalypsys PinTool. The plates were incubated for 15 min at room temperature, and then a 1 uL aliquot of 400 uM NADPH/700 uM GSH was added, immediately followed by a 1uL aliquot of 2.5 mM H2O2 (to start the reaction). The plate was transferred to ViewLux (Perkin-Elmer) High-throughput CCD imager where kinetic measurements (every 30 sec, for a total of 8 min) of NADPH fluorescence were taken using 365 nm excitation/450 nm emission filter set. During dispense, enzyme-containing reagent bottles were kept submerged into 4 deg C water bath to minimize degradation.
Keywords: NIH Roadmap, MLSCN, MLI, MLSMR, David Williams, Peroxyredoxin, Schistosoma mansoni, prx2, prx, , qHTS, NCGC
As for `Oc1ccc2ccccc2c1C=NCc1c(O)ccc2ccccc12`, the Potency is over 57 µM.
For `CC(C)(O)[C@H]1[C@H]2OC(=O)[C@@H]1[C@]1(O)C[C@H]3O[C@]34C(=O)O[C@H]2[C@]14C` the value was over 25.6 µM; for `CC(C)[C@H](CO)Nc1nc(Nc2cc(N)cc(Cl)c2)c2ncn(C(C)C)c2n1`, over 57 µM; for `O=c1[nH]c(=O)n([C@H]2C[C@H](O)[C@H](CO)O2)cc1Br`, over 57 µM.
`COc1cccc(Cn2c(=O)c(CCc3ccccc3)nc3cnc(N(C)C)nc32)c1`: the Potency was over 11.4 µM.
Regarding `COc1ccccc1CNc1ncncc1-c1cccnc1`, the Potency is over 57 µM.
For `COc1ccc(NC(=O)N2CC3(CCN(C(C)=O)CC3)C2)cc1` the value was over 57 µM; for `Cc1ccccc1-c1nc(N(C)Cc2ccco2)c2ccccc2n1`, over 57 µM; for `O=C(c1cc(C(F)(F)F)cc(C(F)(F)F)c1)N1CCC2(CCCN(Cc3ccncc3)C2)CC1`, over 57 µM.
For `C[C@H](CCC(=O)NCC(=O)O)[C@H]1CC[C@H]2[C@H]3[C@@H](C[C@@H](O)[C@]12C)[C@]1(C)CC[C@H](O)C[C@@H]1C[C@@H]3O`, the Potency is over 57 µM.
With `Cc1nc2cnc(Nc3ccccc3)nc2n(C[C@H]2CCCO2)c1=O`, the Potency was over 57 µM.
Consider `CC[N+](C)(CC)CCC[n+]1c(-c2ccccc2)c2cc(N)ccc2c2ccc(N)cc21`, for which the Potency is over 57 µM.
For the molecule `NCC[Se][Se]CCN`, the Potency is over 57 µM.
With `CCCC[C@H]1C(=O)N(c2ccccc2)N(c2ccc(O)cc2)C1=O`, the Potency is over 57 µM.
With `FC(F)(F)c1ccccc1-c1cc(NCc2ccccc2)ncn1`, the Potency is over 57 µM.
As for `O=C(Nc1cccc(F)c1)N1CC2(CCN(C(=O)c3cnccn3)CC2)C1`, the Potency was over 57 µM.
Consider `COCCn1c(=O)c(CCc2ccccc2)nc2cncnc21`, for which the Potency is over 57 µM.
For `O=C(c1cnccn1)N1CCC2(CCCN(Cc3ccccc3)C2)CC1` the value was over 57 µM; for `COc1ccc(-c2nc3cnc(Oc4ccccc4)nc3n(Cc3cccs3)c2=O)cc1`, over 57 µM.
Turning to `COCCn1c(=O)c(-c2cccs2)nc2cncnc21`, the Potency is over 57 µM.
With `Cc1noc(C)c1-c1nccc(N2CCOCC2)n1`, the Potency was over 57 µM.
For `O=C(c1cc(C(F)(F)F)cc(C(F)(F)F)c1)N1CCC2(CCCN(c3ccccn3)C2)CC1` the value was over 57 µM.
For `C/C=C1\C(=O)C[C@@H]2[C@@H]3CCC4=CC(=O)CC[C@@]4(C)[C@H]3CC[C@@]12C` the value was over 57 µM.
With `CS(=O)(=O)N1CCC[C@@]2(CCN(c3ccncc3)C2)C1`, the Potency was over 57 µM.
As for `CCS(=O)(=O)N(C)[C@@H]1c2cc(C#N)ccc2OC(C)(C)[C@H]1O`, the Potency is over 57 µM.
Turning to `O=C(c1ccco1)N1CCC[C@@]2(CCN(Cc3nccs3)C2)C1`, the Potency was over 57 µM.
`COC(=O)[C@@]1(Cc2ccc(F)cc2)[C@H]2c3cc(C(=O)N4CCCC4)n(C[C@H](O)CO)c3C[C@H]2CN1C(=O)c1ccccc1`: the Potency is over 57 µM.
For `Cc1nc2cnc(Nc3ccccc3)nc2n(Cc2ccc(F)cc2)c1=O`, the Potency is over 57 µM.
As to `O=C(c1cccc(F)c1)N1CCC2(CC1)CCN(c1ccccc1)CC2`, the Potency is over 57 µM.
For `Cc1nc2cnc(Oc3cccc(Cl)c3)nc2n(C2CC2)c1=O` the value was over 57 µM; for `NC[C@@H]1O[C@H](O[C@@H]2[C@H](O[C@@H]3O[C@H](CO)[C@@H](COC[C@H]4O[C@@H](CN)[C@@H](O)[C@@H](O)[C@@H]4N)[C@@H]3O)[C@@H](O)[C@@H](N)C[C@H]2N)[C@@H](N)[C@H](O)[C@@H]1O`, over 57 µM; for `CC(C)(C)NCC[C@@H](O)c1cc(C(F)(F)F)nc2c(C(F)(F)F)cccc12`, over 57 µM.
`CCNCCCNCCCNCCCNCC`: the Potency is over 57 µM.
In the case of `COCC(=O)N1CCC2(CCCN(c3ccccc3)C2)CC1`, the Potency is over 57 µM.
As for `c1cncc(-c2nc(N3CCNCC3)c3ccccc3n2)c1`, the Potency is over 57 µM.
As for `c1ccc(CCN2CCN=C2Cc2ccccc2)cc1`, the Potency was over 57 µM.
Take `COC(=O)[C@@]1(Cc2ccccc2)[C@H]2c3cc(C(=O)N4CCCC4)n(Cc4ccc(C)o4)c3C[C@H]2CN1C(=O)c1ccccc1`: the Potency is over 57 µM.
Consider `Cc1nc2cnc(N3CCNCC3)nc2n(Cc2ccc(F)cc2)c1=O`, for which the Potency is over 57 µM.
For `COC(=O)[C@H](C)[C@H]1C[C@]1(C)[C@H](NC(=O)OCc1ccccc1)c1ccccc1` the value was over 57 µM; for `O=c1c(-c2ccc(F)cc2)nc2cnc(N3CCNCC3)nc2n1Cc1cccs1`, over 11.4 µM.
For `CCC[C@@H]1C[C@@]1(CCC)C(NS(=O)(=O)c1cccc2cccnc12)c1ccc(Cl)cc1` (some centres not stated), the Potency was over 57 µM.
The value for `NS(=O)(=O)c1cc(C(=O)O)c(Cl)c([N+](=O)[O-])c1Cl` was over 57 µM.
In the case of `O=c1[nH]c(=O)c2nc3ccccc3nc2[nH]1`, the Potency is over 57 µM.
Turning to `N#Cc1ccc(CN2CCCC3(CCN(C(=O)c4ccco4)CC3)C2)cc1`, the Potency is over 57 µM.
As for `CC(=O)N1CCC2(CCCN(Cc3ccccc3)C2)CC1`, the Potency was over 57 µM.
For `CN1[C@H]2CC(OC(=O)[C@@H](CO)c3ccccc3)C[C@H]1[C@H]1O[C@H]12` (some centres not stated) the value was over 57 µM.
On to `COc1ccc2nccc(C(=O)O)c2c1`, for which the Potency was over 25.6 µM.
In the case of `CN(Cc1ccco1)c1cc(-c2ccccc2C(F)(F)F)ncn1`, the Potency is over 57 µM.
For the molecule `COc1ccc(-c2nc3cnc(N(C)C)nc3n(Cc3cccs3)c2=O)cc1`, the Potency was over 57 µM.
For `Cn1cccc1C(=O)N1CCC2(CC1)CN(c1cccc(-c3ccccc3)c1)C2` the value was over 57 µM.
As to `O=C(c1ccc([N+](=O)[O-])cc1)[C@@H](Br)[C@@H](Br)c1ccnc2ccccc12`, the Potency was over 57 µM.
For `CCCN(C/C=C\I)[C@@H]1CCc2cccc(O)c2C1`, the Potency is over 57 µM.
`O=C(c1ccncc1)N1CCC2(CCCN(C(c3ccccc3)c3ccccc3)C2)CC1`: the Potency is over 57 µM.
Take `Nc1nc(N)c2[nH]c(CNc3ccc(C(=O)O)cc3)nc2n1`: the Potency is over 57 µM.
Turning to `COc1ccccc1CCn1c(=O)c(-c2cn(C)c3ccccc23)nc2cncnc21`, the Potency is over 57 µM.
On to `Cc1cc(N2CCCCC2)nc2ccc(Cc3ccc4nc(N5CCCCC5)cc(C)c4c3)cc12`, for which the Potency is over 11.4 µM.
As for `CC(C)C[C@@H](CC(=O)N[C@@H](CCC(=O)O)CC(=O)O)NC(=O)[C@@H]1CCCC[C@H]1NC(=O)C[C@@H](NC(=O)C[C@H](CO)NC(=O)[C@@H]1CCCC[C@H]1N)C(C)C`, the Potency is over 25.6 µM.
On to `O=c1c(CCc2ccccc2)nc2cnc(N3CCNCC3)nc2n1Cc1cccs1`, for which the Potency was over 57 µM.
For `CS(=O)(=O)N1CCC2(CCN(c3ccncc3)CC2)CC1`, the Potency is over 57 µM.
Take `N[C@H](C(=O)O)c1ccc(C(=O)O)c(O)c1`: the Potency is over 57 µM.
In the case of `Cc1cc(OCC(=O)O)c(Cl)cc1Cl`, the Potency was over 57 µM.
The value for `CC(C)NC(=O)N1CC[C@@]2(CCCN(C(=O)c3cccc(F)c3)C2)C1` was over 57 µM.
Regarding `Cn1c(=S)c2[nH]c(SCCCc3ccccc3)nc2n(C)c1=O`, the Potency is over 57 µM.
Consider `CN1CCC2(CC1)CCN(S(=O)(=O)c1ccccc1)CC2`, for which the Potency was over 57 µM.
For `Cc1cc2c(cc1C)NC1=C(N2)O[C@H](c2c[nH]c3ccc(COc4ccccc4)cc23)C1=O` the value was over 57 µM.
For `O=c1c(-c2cc(F)cc(F)c2)nc2cnc(Oc3ccccc3)nc2n1C[C@H]1CCCO1` the value was over 11.4 µM.
For `FC(F)(F)c1ccccc1-c1nc(-n2ccnc2)c2ccccc2n1`, the Potency was over 57 µM.
On to `O=C(O)c1ccc(C(=O)O)c2c(C(=O)O)ccc(C(=O)O)c12`, for which the Potency is over 57 µM.
Consider `COc1ccccc1CNc1ncnc2ccc(-c3c(C)noc3C)cc12`, for which the Potency is over 57 µM.
The value for `CC(C)c1ccc2c([Si](C)(C)C)c3c(nc2c1)-c1cccc(=O)n1C3` was over 57 µM.
For `COc1ccc2[nH]c3cc4c(=O)c5cc(OC)ccc5[nH]c4cc3c(=O)c2c1`, the Potency is over 57 µM.
Regarding `Cc1cccc(CNc2ccnc(-c3cccnc3)n2)c1`, the Potency is over 57 µM.
On to `C[C@@H](C(=O)Nc1ccc2ccccc2c1)[C@@H]1C[C@@]1(C)[C@@H](NC(=O)c1cccnc1)c1ccccc1`, for which the Potency is over 57 µM.
Consider `CCNc1ncc2ncc(=O)n(Cc3cccc(OC)c3)c2n1`, for which the Potency was over 57 µM.
As to `Cc1c(C)c2c(c(C)c1O)CC[C@@](C)(CN1CCN(c3cc(N4CCCC4)nc(N4CCCC4)n3)CC1)O2`, the Potency was over 25.6 µM.
The value for `CN(C)C(=O)c1ccc(-c2cncnc2NC2CCNCC2)cc1` was over 57 µM; that for `COc1ccc(Br)c2c1C[C@H](C(=O)O)CC2` was over 57 µM.
Consider `COC(=O)[C@@H]1[C@H]2C[C@H]3c4[nH]c5cc(OC)ccc5c4CCN3C[C@@H]2C[C@@H](OC(=O)c2cc(OC)c(OC)c(OC)c2)[C@@H]1OC`, for which the Potency was over 57 µM.
Consider `O=C(c1ccc(F)cc1)C1CCN(CCCCc2ccccc2)CC1`, for which the Potency is over 57 µM.
On to `Cc1ccnc(N)c1`, for which the Potency is over 25.6 µM.
Take `COc1ccccc1CNc1cc(-c2ccccc2CN(C)C)ncn1`: the Potency was over 57 µM.
Consider `O=C(NCc1ccccc1)[C@H]1C[C@@H]1[C@H](NP(=O)(c1ccccc1)c1ccccc1)c1ccccc1`, for which the Potency was over 57 µM.

(Values after PubChem BioAssay AID448 (National Center for Advancing Translational Sciences (NCATS), 2006).)
